# Hits are enriched below; roughly 4.1% of the tested compounds scored in any of these assays.
# Mot1-301 SUMO: blocks SUMOylation pathway, rescuing yeast Mot1-301 growth | S. cerevisiae Mot1-301 growth rescue, ATP luminescence, 38.5C; percent above DMSO median, 100 means doubled | growth rescue, % at 18.8 µM | actives 1% (n = 320,000);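 active = every valid replicate shows activation above 250% relative to neutral control wells; inactive = the rest, any valid replicate at or below 250%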;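 note: OY570 slx delta 5 strain wells were the positive control but not used for scaling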
# CHT allo act: allosterically activates the human high affinity choline transporter. AID 488977. B-score at 10 µM. actives 0.49% (n = 310,000). CHT-expressing cells, membrane potential dye, choline EC20; hits give high values; LV-AA mutant CHT in HEK293 cells. Q9GZV3;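 active = initial fluorescence not abnormally high and integrated response B-score, plate-corrected, over 3 SD above library mean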
# Target sequence (Q9GZV3 whole entry, looked up): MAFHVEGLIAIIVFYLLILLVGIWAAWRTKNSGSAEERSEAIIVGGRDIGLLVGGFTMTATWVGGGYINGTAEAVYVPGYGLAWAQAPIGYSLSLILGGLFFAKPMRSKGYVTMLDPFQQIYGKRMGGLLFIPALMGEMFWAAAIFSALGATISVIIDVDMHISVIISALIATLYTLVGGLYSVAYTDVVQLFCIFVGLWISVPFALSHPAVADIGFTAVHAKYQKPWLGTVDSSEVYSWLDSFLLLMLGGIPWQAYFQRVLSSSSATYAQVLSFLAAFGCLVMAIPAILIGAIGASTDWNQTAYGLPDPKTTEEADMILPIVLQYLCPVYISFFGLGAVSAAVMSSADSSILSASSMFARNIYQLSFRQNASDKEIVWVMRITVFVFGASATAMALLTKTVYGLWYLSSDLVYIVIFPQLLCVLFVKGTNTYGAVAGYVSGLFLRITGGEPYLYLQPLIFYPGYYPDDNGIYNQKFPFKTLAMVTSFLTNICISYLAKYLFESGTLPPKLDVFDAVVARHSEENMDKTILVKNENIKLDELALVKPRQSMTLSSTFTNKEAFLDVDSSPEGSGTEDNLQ
# MEKK3 PB1 HTS: raises or lowers MEK5 binding to the human MEKK3 PB1 domain. actives 1.4% (n = 290,000). bead-based flow cytometry, Alexa488-MEK5 binding to MEKK3; actives lie on both sides; 0 = blocked by unlabeled MEK5, 100 = vehicle. Q99759. binding response (% of control), % at 10 µM;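 active = binding response more than 3 SD above or below the average of its plate-row segment, actives on both sides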;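 note: Alexa488 bead fluorescence after subtracting the streptavidin-only scavenger bead signal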
# MEKK2 mut-MEK5: signal of MEK5 binding to mutant human MEKK2 PB1 domain. bead flow cytometry, Alexa488-MEK5 binding to MEKK2 mutant. percent response, % at 10 µM. actives 0.35% (n = 290,000); in the data active = percent response above about 24%, passing the limit was not always enough
# MEKK2 WT-MEK5: raises or lowers MEK5 binding to wildtype human MEKK2 PB1 domain | binding response (% of control), % at 10 µM | bead flow cytometry, Alexa488-MEK5 binding to MEKK2 WT; actives lie on both sides | actives 1.1% (n = 290,000) | Q9Y2U5; in the data active = binding response below about 67% or above about 130%
# CHT inh: human CHT choline transport inhibition; AID 488975; B-score at 10 µM; actives 0.86% (n = 310,000); CHT-expressing cells, membrane potential dye, choline response; hits give low values;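 active = B-score over 3 SD under the library average, and starting fluorescence ratio not unusually high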;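 note: choline stimulus applied at its EC90 after an EC20 pre-addition; B-score computed on integrated fluorescence ratio after choline addition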
# CHT block conf: human CHT inhibition, confirmatory screen. shares compounds with CHT inh. CHT-expressing cells, choline membrane potential dye; LV-to-AA substituted CHT, HEK293 cells. CHT activity remaining % of control (hits give low values), % at 10 µM. actives 70% (n = 2,400). AID 493221;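 active = choline transporter activity left, mean of duplicates at 10 µM, below buffer-only control mean minus 3 SD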;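 note: depolarization triggered by choline at its EC90 following an EC20 pre-addition; 0% = hemicholinium-3 full block and 100% = buffer-only control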
# HEK293 MPD ctr: CHT inhibitor counter-screen hit in parental HEK293 cells; membrane potential dye, choline response; active = decrease or increase beyond buffer ±3SD; actives 4% (n = 2,400); membrane potential ratio readout (active if shifted either direction beyond buffer ±3SD; no single direction) at 10 µM; shares compounds with CHT inh;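 note: parental cells lack the transporter so any hit is non-specific; ratio is peak minus trough fluorescence over baseline after EC90 choline challenge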
# Numbers without * were called inactive; i = inactive; . = no result given; [ ] = remark or other dose.
SMILES,Mot1-301 SUMO,CHT allo act,MEKK3 PB1 HTS,MEKK2 mut-MEK5,MEKK2 WT-MEK5,CHT inh,CHT block conf,HEK293 MPD ctr
COc1ccc(Cn2cnc3c([N+](=O)[O-])c(C)c(C)cc32)cc1,-8.4,i,102.0,0.0,96.0,-9.43*,34.2%*,i
N#Cc1ccc(COC(=O)c2cnc(Cl)c(Cl)c2)cc1,-8.5,i,99.0,-2.0,94.0,i,.,.
Cc1ccccc1C(=O)O/N=C/c1c(N2CCOCC2)n(C)c2ccccc12,210.6,i,96.0,-8.0,95.0,-15.8*,36.6%*,i
O=C(NCc1ccccc1)C1CCCN(c2ncnc3c2nc2n3CCCCC2)C1 (configuration not stated),288.2,i,93.0,-15.0,95.0,i,.,.
O=C(Cn1nc(-c2ccccc2)ccc1=O)NCc1ccc(F)cc1,12.6,i,102.0,6.0,103.0,-6.26*,48.5%*,i
CCN(Cc1ccncc1)C(=O)c1cc(COc2c(C)cccc2C)on1,3.1,i,104.0,7.0,107.0,-5.45*,52.6%*,i
COc1ccc([C@H]2CC(=O)C=C(c3ccc(SC)cc3)C2)cc1,2.8,.,.,.,.,.,.,.
COc1ccc(CN2CCN(C(C)C)C(CCO)C2)cc1Cn1cccn1 (configuration not stated),-7.9,i,105.0,2.0,103.0,-11.9*,6.3%*,i
COc1ccc(OC)c(Nc2ccc(C(=O)O)cc2[N+](=O)[O-])c1,8.5,i,111.0,1.0,107.0,-6.74*,i,i
O=C(CCl)N1CCN(S(=O)(=O)c2ccc3c(c2)CCC3)CC1,-8.5,.,.,.,.,.,.,.
CCOc1ccc(C(=O)Nc2ccc3c(c2)OCCO3)cc1OC,-12.7,i,99.0,-2.0,102.0,i,.,.
OC(CCc1cccc(Cl)c1)c1cccs1 (configuration not stated),-20.8,i,100.0,4.0,104.0,i,.,.
C=CCNc1nc2ccccc2nc1NS(=O)(=O)c1ccc(Br)cc1,8.2,i,105.0,8.0,111.0,-5.11*,68.9%*,i
Cc1cc(C)c2c(N)c(C(=O)Nc3ncc(C)s3)sc2n1,-10.8,i,103.0,5.0,102.0,i,.,.
S=C(NCc1ccccn1)Nc1ccc(Cl)cc1Cl,7.3,i,95.0,0.0,102.0,-5.16*,53.4%*,i
CCN(CC)CCn1c(NS(=O)(=O)c2ccc(C)cc2)nc2ccccc21,0.3,.,.,.,.,.,.,.
COC(=O)C(Cc1ccccc1)NC(=O)c1cccc(S(=O)(=O)N(C)C)c1 (configuration not stated),-9.6,i,99.0,-7.0,94.0,i,.,.
CCN(CC)S(=O)(=O)c1ccc(C(=O)NCCOC(=O)c2ccc(F)cc2F)cc1,13.7,i,103.0,5.0,107.0,i,.,.
COc1ccc(N(C)S(=O)(=O)c2cccc(C(=O)NC3CCCCC3C)c2)cc1 (configuration not stated),1.1,i,102.0,-3.0,96.0,-5.51*,59.0%*,i
O=C(Nc1ccc(S(=O)(=O)N2CCOCC2)cc1)c1ccc(Cl)cc1Cl,19.6,i,99.0,16.0,100.0,-6.39*,43.3%*,i
CCS(=O)(=O)C1=NN2C(=N)/C(=C\c3ccc(OS(=O)(=O)c4ccccc4)cc3)C(=O)N=C2S1,7.8,i,97.0,-3.0,93.0,-8.65*,41.8%*,i
Cc1ccc(N2C(=O)N(CC(=O)Nc3c(C)cc(C)cc3Cl)C(=O)C2C)cc1 (configuration not stated),37.9,i,.,.,.,-5.04*,i,i
Cc1[nH]c(C)c(S(=O)(=O)N2CCCCC2C)c1C(=O)N1CCCC1 (configuration not stated),9.4,i,91.0,1.0,96.0,i,.,.

# Screening data as filed in PubChem BioAssay.
